Measured values as given in the supplement of paper PMC6522484.
± gives the standard deviation of the averaged measurements.

Assays:
DLD1 [1] = experiment: cell viability (CellTiter-Glo) relative to plate median (fraction of plate median); higher = more viable cells; details: 5 µM; treatment time 24 h; reporter: 7TFP
In short: (§1)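 Two independent replicates were averaged for each reported value. Library compounds were applied at a final 5 µM for 24 h to colorectal cancer cell lines stably expressing lentiviral TCF/Wnt firefly luciferase reporters. Firefly luciferase or CellTiterGlo luminescence from each well was normalised to the plate median.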

HCT116 = experiment: as above; details: 5 µM; treatment time 24 h; reporter: TCF4/Wnt
In short: as §1

SW480 [2] = experiment: as above; details: 5 µM; treatment time 24 h; reporter: 7TFP
In short: as §1

DLD1 [3] = experiment: TCF/Wnt firefly luciferase reporter signal relative to plate median (fraction of plate median); higher = higher Wnt reporter signal; details: 5 µM; treatment time 24 h; reporter: 7TFP
In short: as §1

SW480 [4] = experiment: as above; details: 5 µM; treatment time 24 h; reporter: 7TFP
In short: as §1

CCc1ccc2c(O)c3c(cc2c1C(=O)OC)C(=O)c1c(O)ccc(O)c1C3=O
cell viability (DLD1 [1]): 1.04 ± 0.093
cell viability (HCT116): 1.06 ± 0.099
cell viability (SW480 [2]): 1.14 ± 0.13
TCF/Wnt firefly luciferase reporter signal (DLD1 [3]): 1.04 ± 0.15
TCF/Wnt firefly luciferase reporter signal (SW480 [4]): 0.967 ± 0.029

CC(=O)N[C@@H](CC(=O)c1ccccc1N)C(=O)O [N-Acetyl-kynurenine]
cell viability (DLD1 [1]): 1.09 ± 0.12
cell viability (HCT116): 1.12 ± 0.11
cell viability (SW480 [2]): 1.01 ± 0.044
TCF/Wnt firefly luciferase reporter signal (DLD1 [3]): 0.859 ± 0.17
TCF/Wnt firefly luciferase reporter signal (SW480 [4]): 1.05 ± 0.078

CCOC(=O)c1c(C)cc(O)cc1O
cell viability (DLD1 [1]): 1.11 ± 0.085
cell viability (HCT116): 1.01 ± 0.09
cell viability (SW480 [2]): 1.07 ± 0.014
TCF/Wnt firefly luciferase reporter signal (DLD1 [3]): 1.06 ± 0.14
TCF/Wnt firefly luciferase reporter signal (SW480 [4]): 1.08 ± 0.042

CCC(C)(C)C(=O)O[C@H]1C[C@@H](C)C=C2C=C[C@H](C)[C@H](CC[C@@H]3C[C@@H](O)CC(=O)O3)[C@H]21
cell viability (DLD1 [1]): 0.864 ± 0.23
cell viability (HCT116): 0.8745 ± 0.005
cell viability (SW480 [2]): 0.99 ± 0.071
TCF/Wnt firefly luciferase reporter signal (DLD1 [3]): 0.902 ± 0.34
TCF/Wnt firefly luciferase reporter signal (SW480 [4]): 0.827 ± 0.41

O=c1c(O)c(-c2ccccc2)oc2cccc(O)c12
cell viability (DLD1 [1]): 1.03 ± 0.014
cell viability (HCT116): 1.02 ± 0.044
cell viability (SW480 [2]): 1.01 ± 0.045
TCF/Wnt firefly luciferase reporter signal (DLD1 [3]): 1.07
TCF/Wnt firefly luciferase reporter signal (SW480 [4]): 0.969 ± 0.021

CC(=O)O[C@@H]1CC2C(C)(C)[C@H](O)C=C[C@]2(C)C2CC[C@@]3(C)[C@H](c4ccoc4)OC(=O)C4OC43[C@@]21C (stereo not given in full)
cell viability (DLD1 [1]): 1.05 ± 0.064
cell viability (HCT116): 1.08 ± 0.092
cell viability (SW480 [2]): 1.06 ± 0.028
TCF/Wnt firefly luciferase reporter signal (DLD1 [3]): 0.97 ± 0.042
TCF/Wnt firefly luciferase reporter signal (SW480 [4]): 0.926 ± 0.1

CCCCC1C(=O)N(c2ccccc2)N(c2ccc(O)cc2)C1=O (stereo not given)
cell viability (DLD1 [1]): 0.923 ± 0.015
cell viability (HCT116): 0.873 ± 0.038
cell viability (SW480 [2]): 0.898 ± 0.028
TCF/Wnt firefly luciferase reporter signal (DLD1 [3]): 1.21 ± 0.057
TCF/Wnt firefly luciferase reporter signal (SW480 [4]): 1.02 ± 0.05

COc1ccccc1OCCNCC(O)COc1cccc2[nH]c3ccccc3c12 (stereo not given)
cell viability (DLD1 [1]): 1.05 ± 0.22
cell viability (HCT116): 1.06 ± 0.078
cell viability (SW480 [2]): 1.1
TCF/Wnt firefly luciferase reporter signal (DLD1 [3]): 1.21 ± 0.085
TCF/Wnt firefly luciferase reporter signal (SW480 [4]): 1.075 ± 0.0071

Cc1ccsc1/C=C/C1=NCCCN1C
cell viability (DLD1 [1]): 0.843 ± 0.058
cell viability (HCT116): 0.864 ± 0.044
cell viability (SW480 [2]): 0.9765 ± 0.00071
TCF/Wnt firefly luciferase reporter signal (DLD1 [3]): 1.04 ± 0.021
TCF/Wnt firefly luciferase reporter signal (SW480 [4]): 1 ± 0.083

CNCC[C@@H](Oc1ccccc1C)c1ccccc1
cell viability (DLD1 [1]): 0.949 ± 0.073
cell viability (HCT116): 0.941 ± 0.043
cell viability (SW480 [2]): 0.969 ± 0.021
TCF/Wnt firefly luciferase reporter signal (DLD1 [3]): 1.02 ± 0.014
TCF/Wnt firefly luciferase reporter signal (SW480 [4]): 1.08 ± 0.042

CC(N)C12CC3CC(CC(C3)C1)C2 (stereo not given)
cell viability (DLD1 [1]): 1.02 ± 0.028
cell viability (HCT116): 0.986 ± 0.02
cell viability (SW480 [2]): 0.977 ± 0.025
TCF/Wnt firefly luciferase reporter signal (DLD1 [3]): 0.962 ± 0.03
TCF/Wnt firefly luciferase reporter signal (SW480 [4]): 0.9945 ± 0.0078

C=CCNC1=C2C[C@@H](C)C[C@H](OC)[C@H](O)[C@@H](C)/C=C(\C)[C@H](OC(N)=O)[C@@H](OC)/C=C\C=C(/C)C(=O)NC(=CC1=O)C2=O
cell viability (DLD1 [1]): 1.07 ± 0.014
cell viability (HCT116): 0.623 ± 0.023
cell viability (SW480 [2]): 0.972 ± 0.04
TCF/Wnt firefly luciferase reporter signal (DLD1 [3]): 0.878 ± 0.15
TCF/Wnt firefly luciferase reporter signal (SW480 [4]): 0.731 ± 0.029

CC(COc1ccccc1)N(CCCl)Cc1ccccc1 (stereo not given)
cell viability (DLD1 [1]): 1 ± 0.057
cell viability (HCT116): 1.05 ± 0.028
cell viability (SW480 [2]): 0.978 ± 0.025
TCF/Wnt firefly luciferase reporter signal (DLD1 [3]): 1.05 ± 0.21
TCF/Wnt firefly luciferase reporter signal (SW480 [4]): 1.03 ± 0.014

CC(C)/C(O)=C1/C(=O)O[C@@H](c2ccoc2)[C@]2(C)C(O)[C@@H](O)[C@@]34OC5(C)OC67CC(C)(C(O)[C@]6(O)[C@@H](O)[C@]3(O5)C12)[C@H](CC(=O)O)[C@]74C (stereo not given in full)
cell viability (DLD1 [1]): 0.869 ± 0.11
cell viability (HCT116): 0.985 ± 0.05
cell viability (SW480 [2]): 1 ± 0.026
TCF/Wnt firefly luciferase reporter signal (DLD1 [3]): 1.04 ± 0.028
TCF/Wnt firefly luciferase reporter signal (SW480 [4]): 1.02 ± 0.042

COc1ccc2c(c1)[C@@]1(C)CCC(=O)C[C@H]1CC2 [5beta-12-METHOXY-4,4-BISNOR-8,11,13-PODOCARPATRIEN-3-ONE]
cell viability (DLD1 [1]): 0.9975 ± 0.0035
cell viability (HCT116): 1.07 ± 0.071
cell viability (SW480 [2]): 1.01 ± 0.037
TCF/Wnt firefly luciferase reporter signal (DLD1 [3]): 1.18 ± 0.2
TCF/Wnt firefly luciferase reporter signal (SW480 [4]): 1.05 ± 0.057

O=C(O)CN1C(=O)c2cccc3cccc(c23)C1=O
cell viability (DLD1 [1]): 0.996 ± 0.034
cell viability (HCT116): 0.967 ± 0.017
cell viability (SW480 [2]): 1.005 ± 0.0071
TCF/Wnt firefly luciferase reporter signal (DLD1 [3]): 0.964 ± 0.12
TCF/Wnt firefly luciferase reporter signal (SW480 [4]): 1.09 ± 0.042

CC(=O)NCCCCCC(=O)O
cell viability (DLD1 [1]): 0.987 ± 0.047
cell viability (HCT116): 1.01 ± 0.027
cell viability (SW480 [2]): 1.035 ± 0.0071
TCF/Wnt firefly luciferase reporter signal (DLD1 [3]): 1.01 ± 0.068
TCF/Wnt firefly luciferase reporter signal (SW480 [4]): 1.04 ± 0.07

CCCCCCCCNC(C)C(O)c1ccc(SC(C)C)cc1 (stereo not given)
cell viability (DLD1 [1]): 0.978 ± 0.021
cell viability (HCT116): 1.05 ± 0.042
cell viability (SW480 [2]): 1.02 ± 0.03
TCF/Wnt firefly luciferase reporter signal (DLD1 [3]): 1.08 ± 0.099
TCF/Wnt firefly luciferase reporter signal (SW480 [4]): 1.09 ± 0.085

FC(F)(F)c1ccccc1-n1ccnc1
cell viability (DLD1 [1]): 1.02 ± 0.04
cell viability (HCT116): 1.01 ± 0.017
cell viability (SW480 [2]): 1 ± 0.026
TCF/Wnt firefly luciferase reporter signal (DLD1 [3]): 1.03 ± 0.064
TCF/Wnt firefly luciferase reporter signal (SW480 [4]): 0.912 ± 0.14

CC(=O)[C@H]1CC[C@H]2[C@@H]3C[C@H](C)C4=CC(=O)CC[C@]4(C)[C@H]3[C@@H](O)C[C@]12C
cell viability (DLD1 [1]): 0.979 ± 0.12
cell viability (HCT116): 0.981 ± 0.042
cell viability (SW480 [2]): 0.958 ± 0.029
TCF/Wnt firefly luciferase reporter signal (DLD1 [3]): 1.01 ± 0.069
TCF/Wnt firefly luciferase reporter signal (SW480 [4]): 1 ± 0.022

O=C(O)/C=C/c1ccc(O)c(O)c1
cell viability (DLD1 [1]): 0.941 ± 0.046
cell viability (HCT116): 1.05 ± 0.05
cell viability (SW480 [2]): 1.03 ± 0.081
TCF/Wnt firefly luciferase reporter signal (DLD1 [3]): 0.983 ± 0.14
TCF/Wnt firefly luciferase reporter signal (SW480 [4]): 1.03 ± 0.035

CC[C@@H](C)c1cc(=O)c2c(CO)cc3c(c2o1)C(=O)c1c(O)cccc1C3=O [Espicufolin]
cell viability (DLD1 [1]): 1.09 ± 0.092
cell viability (HCT116): 1.13 ± 0.057
cell viability (SW480 [2]): 1.055 ± 0.0071
TCF/Wnt firefly luciferase reporter signal (DLD1 [3]): 1.29 ± 0.15
TCF/Wnt firefly luciferase reporter signal (SW480 [4]): 1.06 ± 0.057

CC(C(=O)O)c1ccc(N2Cc3ccccc3C2=O)cc1 (stereo not given)
cell viability (DLD1 [1]): 0.986 ± 0.035
cell viability (HCT116): 1.06 ± 0.035
cell viability (SW480 [2]): 0.992 ± 0.054
TCF/Wnt firefly luciferase reporter signal (DLD1 [3]): 0.99 ± 0.14
TCF/Wnt firefly luciferase reporter signal (SW480 [4]): 1.05 ± 0.064

Cc1cc(C(C)(C)CC(C)(C)C)ccc1OCCOCC[N+](C)(C)Cc1ccccc1
cell viability (DLD1 [1]): 1.02 ± 0.069
cell viability (HCT116): 0.977 ± 0.076
cell viability (SW480 [2]): 1.08 ± 0.014
TCF/Wnt firefly luciferase reporter signal (DLD1 [3]): 0.87 ± 0.061
TCF/Wnt firefly luciferase reporter signal (SW480 [4]): 0.909 ± 0.028

Cc1ccc2c(c1)CC[C@H]1CC(=O)CC[C@]21C
cell viability (DLD1 [1]): 1.03 ± 0.035
cell viability (HCT116): 1.05 ± 0.097
cell viability (SW480 [2]): 0.9365 ± 0.0021
TCF/Wnt firefly luciferase reporter signal (DLD1 [3]): 0.941 ± 0.13
TCF/Wnt firefly luciferase reporter signal (SW480 [4]): 0.957 ± 0.0028

O=C1NC(Cc2ccc(O)cc2)C(=O)NC1Cc1ccc(O)cc1 (stereo not given) [Cyclo(tyrosyltyrosyl)]
cell viability (DLD1 [1]): 0.902 ± 0.091
cell viability (HCT116): 0.942 ± 0.11
cell viability (SW480 [2]): 0.953 ± 0.011
TCF/Wnt firefly luciferase reporter signal (DLD1 [3]): 1.04 ± 0.057
TCF/Wnt firefly luciferase reporter signal (SW480 [4]): 0.98 ± 0.023

O=C(OC[C@H]1O[C@@H](OC(=O)c2cc(O)c(O)c(OC(=O)c3cc(O)c(O)c(O)c3)c2)[C@H](OC(=O)c2cc(O)c(O)c(OC(=O)c3cc(O)c(O)c(O)c3)c2)[C@@H](OC(=O)c2cc(O)c(O)c(OC(=O)c3cc(O)c(O)c(O)c3)c2)[C@@H]1OC(=O)c1cc(O)c(O)c(OC(=O)c2cc(O)c(O)c(O)c2)c1)c1cc(O)c(O)c(OC(=O)c2cc(O)c(O)c(O)c2)c1
cell viability (DLD1 [1]): 1.025 ± 0.0071
cell viability (HCT116): 0.915 ± 0.04
cell viability (SW480 [2]): 1 ± 0.05
TCF/Wnt firefly luciferase reporter signal (DLD1 [3]): 0.794 ± 0.055
TCF/Wnt firefly luciferase reporter signal (SW480 [4]): 0.913 ± 0.047
